# High-throughput results (PubChem)
# Shown are actives, neighbours in structure and some others; about 3.7% of the full set was active somewhere.
# FadD28 FP inh: inhibitors of FadD28 bisubstrate probe binding, primary screen, biochemical, fluorescence polarization, single point; Mycobacterium tuberculosis FadD28 fatty-acid-AMP ligase; AID 588549, 2011; 0.22% of 360,000 active; inhibition, % at 12.5 µM; in the data active = inhibition above about 8.5%, passing the limit was not always enough; inconclusive = no clear call, values can overlap the other calls
# Mtb UGM inh: M. tuberculosis UGM enzyme inhibitors, primary screen, biochemical, fluorescence polarization, single point. UDP-galactopyranose mutase (Mycobacterium tuberculosis (strain ATCC 25618 / H37Rv)), …. purified UGM, fluorescence polarization probe displacement. inhibition, % at 10 µM. 0.06% of 320,000 active. AID 504406, 2011; in the data active = inhibition above about 10%, passing the limit was not always enough; inconclusive = no clear call, values can overlap the other calls
# FBA Mtb inh: Mtb FBA enzyme inhibitors, primary screen, biochemical, fluorescence, strain H37Rv. Fructose-bisphosphate aldolase (Mycobacterium tuberculosis (strain ATCC 25618 / H37Rv)), …. purified M. tuberculosis FBA, fluorescence read-out. inhibition, % at 1 µM. 2.3% of 360,000 active. AID 588726, 2011;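 note: 0% = vehicle and 100% = reference inhibitor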
# Mtb bLac sens: beta-lactam sensitization of Mtb H37Rv, H37Rv; M. tuberculosis H37Rv growth with meropenem, percent inhibition; inhibition, % at 25 µM; 0.27% of 330,000 active; call rule not given here;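 note: growth measured after seven days incubation then overnight dye step; 0% = bacteria only wells and 100% = bacteria with antibiotic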
# GDH-TPI counter-1: GDH-TPI coupling enzyme inhibitors, primary screen, artefact control for M. tuberculosis FBA inhibitor project, biochemical, absorbance, full deck; GDH-TPI coupled enzyme counterscreen, NADH absorbance; inhibition, % at 4.8 µM; 1.2% of 360,000 active; AID 588335, 2011; in the data active = inhibition above about 30%;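 note: 0% = DMSO wells and 100% = wells lacking the enzyme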
# Rv3671c inh: Rv3671c serine protease inhibitors, primary screen, biochemical, fluorescence polarization, M. tuberculosis H37Rv. inhibition, % at 5.96 µM. 0.048% of 320,000 active; in the data active = inhibition above about 38%;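 note: extracellular domain of Rv3671c used as enzyme; 0% = enzyme with DMSO and 100% = no enzyme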
# Target sequence (P9WHR9 whole entry, looked up, the tested form may be a part): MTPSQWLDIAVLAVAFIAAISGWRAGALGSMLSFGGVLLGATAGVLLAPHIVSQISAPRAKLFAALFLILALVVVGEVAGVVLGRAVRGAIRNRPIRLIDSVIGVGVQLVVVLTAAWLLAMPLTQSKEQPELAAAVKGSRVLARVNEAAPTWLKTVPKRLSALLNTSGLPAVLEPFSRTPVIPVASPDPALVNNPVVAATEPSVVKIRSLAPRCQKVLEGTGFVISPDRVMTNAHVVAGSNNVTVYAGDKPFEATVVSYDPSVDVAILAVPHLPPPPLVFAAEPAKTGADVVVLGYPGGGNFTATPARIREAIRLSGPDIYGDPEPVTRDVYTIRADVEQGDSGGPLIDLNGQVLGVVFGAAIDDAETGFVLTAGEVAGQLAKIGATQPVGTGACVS
# Mtb FBA confirm: M. tuberculosis aldolase blockers, biochemical, fluorescence, strain H37Rv, confirmation. inhibition, % at 1 µM. shares compounds with FBA Mtb inh. 78% of 5,600 active. purified M. tuberculosis FBA, fluorescence read-out;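 note: 0% = vehicle wells and 100% = reference inhibitor wells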
# GDH-TPI counter-2: GDH-TPI coupling enzyme inhibitors, artefact control for M. tuberculosis FBA inhibitor project, biochemical, fluorescence, high throughput. shares compounds with FBA Mtb inh. inhibition, % at 1 µM. 81% of 5,600 active. GDH-TPI coupled enzyme counterscreen. AID 652141, 2013; in the data active = inhibition above about 10%
# * marks the source's active call; other numbers are inactive results; ? = inconclusive; · = not tested or not shown; + = active, no number. Cut-off read from the data, not from the text of the source, unless noted: active = inhibition above about 27%; inactive = the rest.
SMILES,FadD28 FP inh,Mtb UGM inh,FBA Mtb inh,Mtb bLac sens,GDH-TPI counter-1,Rv3671c inh,Mtb FBA confirm,GDH-TPI counter-2
CN=c1scc(C)n1/N=C/c1cc(Br)c(O)c(OC)c1,-1,0,2,-3,6,9,·,·
CCOc1cc(C=NN2CCCCCC2)ccc1O,-3,·,-3,·,13,·,·,·
CN(C(=O)c1cccc(NC(=O)Cc2ccc(NC(=O)C3CCCN(C(=O)c4ccccc4)C3)cc2)c1)C1CCCC1 (stereo unspecified),-3,·,0,·,0,·,·,·
NNC(=O)c1c(O)c2cccc3c2n(c1=O)CCC3,0,0,-1,69,6,9,·,·
CCOC(=O)c1[nH]c2ccc(OC)cc2c1NC(=O)CCN1CCSCC1,-3,0,71*,-10,5,-11,51*,43*
CC(OC(=O)Cn1[nH]c(=O)c2ccccc2c1=O)C(=O)Nc1cccc(Cl)c1 (stereo unspecified),-2,-2,6,-2,6,-22,·,·
O=C(Nc1ncc(Cc2ccccc2)s1)C1=NCCN1,0,-2,65*,96,9,1,93*,77*
O=Cc1cn(-c2ccccc2)nc1-c1cc2cc(O)ccc2oc1=O,-3,-1,32*,88,34*,6,82*,57*
CN(C)CCCOc1ccc(-c2cccc3nncn23)cn1,-1,·,43*,·,10,·,146*,120*
CC(=O)N1N=C(c2ccccc2)OC12CCCC2,0,1,0,-7,-2,1,·,·
CCCc1nc2oc(C(=O)OCC)c(N)c2c2c1COC(C)(C)C2,-3,0,59*,100,17,-4,92*,89*
CC1CCCC(C)N1C(=O)COC(=O)c1ccc(Br)o1 (stereo unspecified),1,-3,4,3,2,4,·,·
COc1ccc(C2C3=C(CC(C)(C)CC3=O)N(CCN3CCOCC3)C3=C2C(=O)CC(C)(C)C3)cc1,-1,-2,23,-1,14,6,·,·
O=C(c1ccccc1)c1coc2ccc(O)c(CN3CCOCC3)c12,1,2,3,-2,-2,6,·,·
O=C(CN1C(=O)NC2(CCCCCCC2)C1=O)N1CCN(C(=O)c2ccco2)CC1,-2,3,42*,4,0,-3,+,161*
COc1cc(C2C3=C(COC3=O)Oc3cc4c(cc32)OCO4)cc(OC)c1OC(C)=O (stereo unspecified),-1,·,3,·,11,·,·,·
CC1(C(=O)NCc2ccccc2)CCC(=O)N1CCOc1ccccc1 (stereo unspecified),0,·,4,·,·,·,·,·
O=C(CCCn1c(=O)oc2ccccc21)NNC(=O)COc1ccc(F)cc1,-4,-1,-1,0,1,9,·,·
CCN(C(=S)Nc1cc(S(=O)(=O)N2CCOCC2)ccc1Cl)c1cccc2ccccc12,-2,-2,48*,1,-1,2,82*,56*
O=C1C2C(c3ccccc3)=NN(c3ccccc3)C2C(=O)N1c1ccccc1 (stereo unspecified),0,2,5,2,0,-9,·,·
CC1CCCC(NC(=O)COC(=O)/C=C/c2ccc(F)cc2)C1C (stereo unspecified),-3,2,-2,3,-4,-1,·,·
Cc1cc(NC(=O)C2(C)CCN2C(C)C)c2ccccc2n1 (stereo unspecified),-1,·,0,·,7,·,·,·
COc1cc(-c2nc(C(=O)NCC3CCCO3)cc3c2[nH]c2ccccc23)cc(OC)c1OC (stereo unspecified),1,-1,38*,64,3,-32,60*,50*
Cn1c(=O)cc(Nc2ccccc2)[nH]c1=O,-2,1,0,-1,-2,-6,·,·
CN1CCSc2ccc(C(=O)NCc3cccc(Br)c3)cc21,-3,-5,66*,-3,-2,3,51*,35*
SMILES,FadD28 FP inh,Mtb UGM inh,FBA Mtb inh,Mtb bLac sens,GDH-TPI counter-1,Rv3671c inh,Mtb FBA confirm,GDH-TPI counter-2
COc1ccc2[nH]c3c(N4CCc5ccccc5C4)ncnc3c2c1,-1,1,40*,89,5,-11,1,1
CCNC(=O)/C(C#N)=C/c1c(N2CCN(c3ccccc3)CC2)nc2ccccn2c1=O,-2,-3,50*,1,9,·,27,17*
CCC(C)Sc1cccc(-c2nc3cc(C)ccn3c2NC2CCCCC2)c1 (stereo unspecified),-2,·,45*,87,24,-8,140*,133*
O=S(=O)(Nc1nc2ccccc2nc1N1CCc2ccccc2C1)c1ccc(Cl)cc1,-2,0,66*,36,32*,-13,+,+
COc1ccccc1OCc1nc(C#N)c(NCc2ccco2)o1,0,-5,3,-10,1,2,·,·
O=c1ccc2cc3c4c(c2o1)CCCN4CCC3,0,1,54*,2,0,1,62*,60*
C1=C[C@@H]2CCN(Cc3ccccc3)Cc3cccc(c32)C1,1,2,28*,-1,18,-5,+,+
CC(=O)Nc1c(-c2ccc3ccccc3c2)nc2ccccn12,-2,2,59*,4,13,-8,41*,30*
CSc1ccccc1C(=O)N1CCc2ccc(NC(=O)c3ccccn3)cc2C1,-5,·,-4,·,2,·,·,·
Cc1ccc(OCc2nc(C#N)c(NCc3ccco3)o2)cc1,2,4,1,12,5,-4,·,·
Cc1ccc(S(=O)(=O)N2C[C@@H](C)[C@]3(C2)[C@H](O)[C@H](OC(=O)NCc2ccco2)C[C@H]2C(=O)N(c4ccccc4)C(=O)[C@H]23)cc1,-4,·,2,·,-6,·,·,·
Cc1cc(OCC(=O)NC2CC2)c2c(C)c(C)c(=O)oc2c1,-2,-1,76*,2,14,3,53*,45*
Cc1cccc(N2C(=O)c3cccc4cccc(c34)C2=O)c1,-3,-3,-1,1,15,4,·,·
Cc1ccc(C(=O)OCC(=O)NCCc2ccc(S(N)(=O)=O)cc2)o1,1,5,-1,-5,1,3,·,·
CC(C)CNC(=O)COC(=O)c1cc(Cl)cc(Cl)c1N,-1,2,78*,8,-1,1,+,+
O=[N+]([O-])c1ccc(CNc2ccc(F)cc2)s1,3,-1,2,13,19,1,·,·
COc1ccc(NC(=O)N(C)C[C@H]2OCCCC[C@@H](C)Oc3ccc(N(C)C)cc3C(=O)N([C@H](C)CO)C[C@@H]2C)cc1,-1,·,0,·,0,·,·,·
O=C(Nc1ccccn1)c1ccc(Br)c(S(=O)(=O)N2CCCCC2)c1,-3,0,51*,7,2,-10,+,+
